From ChEMBL document CHEMBL3988442, “University of Dundee, Small-Polar-MMV Screening Library” (2021) come the findings set out here.

The campaign covered roughly 69,000 compounds. About 950 (1.4%) showed an effect of 50% or more. The sample holds strong results, similar compounds and a random draw of the others, so the mix is not that of the screen.

In this experiment the test system is Mycobacterium tuberculosis. In words: Cornell M. t heat shock assay. Note: in the data most compounds retested in dose-response had high values. The class given is functional, organism-based. On the set-up: dose or concentration left out as unconfirmed.
For `Cc1ccc(CN(CCCn2ccnc2)Cc2cc(F)ccc2F)s1.O=C(O)CC(O)(CC(=O)O)C(=O)O`, the “Percent Effect” value worked out at 105.9%. Then `CCc1c(C)sc2ncnc(N3C[C@H](O)[C@@H](N4CCCC4)C3)c12`, with 59.45%; and `Cc1cccn2cc(CN3CCCC(c4ccn[nH]4)C3)nc12` (stereo not drawn), with 23.59%. As to `Cc1nc(C2CCCN2Cc2nccn2CC(F)(F)F)no1` (stereo not drawn), the “Percent Effect” value is -9.202%. Then `CCn1ccc(-c2cc(NCCCOc3ccccc3C)nc(C)n2)n1`, with 105.6%; and `COc1ccc(CNC(=O)Cn2ccc3sccc3c2=O)cc1`, with -0.6252%. For the compound `Cc1ccc(CCNc2ncnc3sc4c(c23)CCNC4)o1`, the “Percent Effect” value was determined as 98.95%. Then `Cc1ccc(CN(CCCn2ccnc2)Cc2cnn(C)c2)s1.O=C(O)CC(O)(CC(=O)O)C(=O)O`, with -39.87%.

Take `CN(CCc1cccc2ccccc12)Cc1nc(N)nc(N(C)C)n1`: the “Percent Effect” value came out at 75.75%. Next, `CC(C)(CO)NCc1ccc(OCc2ccc3c(c2)OCCO3)cc1.Cl`: -22.54%; `Cc1cc(C2CCNCC2)nc(-c2ccsc2)n1.Cl`: -13.2%; `COc1ccccc1N1CCC(CNCc2cccc(O)c2)C1` (stereo not drawn): 14.53%. Then `O=C(O)C(F)(F)F.O=C(c1ccc[nH]1)N1CCc2onc(COc3cccnc3)c2C1`, with 7.093%; and `O=C(O)C(F)(F)F.O=C(c1cscn1)N1CCC2(CCN(Cc3cccs3)CC2)C1`, with 3.711%. Next, `CC(C)N1CCN(C(=O)c2csc3nc(-c4ccc(Cl)cc4)cn23)CC1`: 2.331%; `O=C(CCN1CCN(c2ccc3nncn3n2)CC1)NC1CCCC1`: -7.134%; `O=C(O)C(=O)O.c1cncc(CN2CCC(c3ccc4c(c3)OCO4)CC2)c1`: -6.288%. Take `O=C(c1ccc[nH]1)N1CCCn2c(CN3CCCCC3)nnc2C1`: the “Percent Effect” value is on record as 16.28%. Next, `Cc1nn(C)c2nc(-c3ccccn3)nc(NCCCOC(C)C)c12`: 98.39%; `CCOc1cccc2c1OCC(=O)N(c1ccc(N(C)C)cc1)C2`: 78.25%. Next, `O=C(C1CCC1)N1C[C@@H]2CCN(c3cccnc3)C[C@@H]2C1.O=C(O)C(F)(F)F`: -23.64%; `CCN(CC)Cc1cn2c(n1)CN(Cc1c(C)noc1C)CC2.O=C(O)C(F)(F)F.O=C(O)C(F)(F)F`: -4.28%. Take `Cc1nc[nH]c1CN1C[C@@H]2CC[C@H](C1)N(C(=O)CCn1cncn1)C2`: the “Percent Effect” value was 2.899%. As to `CCc1nc(C)cc(N2CCN(C(=O)[C@@H]3C[C@@H]4C=C[C@H]3C4)CC2)n1`, the “Percent Effect” value is -1.962%. For `CN(C)C(=O)COCC1CN(Cc2ccco2)Cc2ncn(C)c21.O=C(O)C(F)(F)F.O=C(O)C(F)(F)F` (stereo not drawn), the “Percent Effect” value is 31.48%. Next, `Cc1ccc(CN2C[C@H]3C[C@H](C(=O)Nc4cccnc4)[C@@H](C2)O3)cc1`: 0.4433%; `Cc1nn(C)cc1CN1CCCCCC1c1ccccc1Cl` (stereo not drawn): -8.916%; `Cc1cc(CN(C)CCC(O)c2ccccc2)no1` (stereo not drawn): 50.59%.

On to `CCC[C@]12CN3C[C@](CCC)(CN(C1)C3c1[nH]c(=O)[nH]c(=O)c1C)C2=O` (stereo partly drawn), for which the “Percent Effect” value was -14.28%. Consider `COc1cccc(C(O)CNC(=O)CC2CCCCC2)c1` (stereo not drawn), for which the “Percent Effect” value was 9.16%. Regarding `CCc1[nH]c2c(CNc3cnccn3)cc(F)cc2c1C`, the “Percent Effect” value came to 27.04%.

On to `O=C(O)C(F)(F)F.c1cnc(NCc2nnn3c2CN(Cc2ccco2)CCC3)nc1`, for which the “Percent Effect” value is listed as -16.16%. `Cc1noc(C)c1CN1CC[C@H]2[C@H]1CCN2CC1CCOCC1.O=C(O)C(F)(F)F.O=C(O)C(F)(F)F`: the “Percent Effect” value is listed as -9.429%. Then `Cc1noc(C)c1CS(=O)(=O)Cc1nc(C2CC2)no1`, with 6.324%; and `CN(C)c1nc2c(c(N(C)Cc3n[nH]c4c3CCCCC4)n1)CCNC2`, with 76.86%. Regarding `c1csc(CN2CCCN(c3ccc(Cn4ccnc4)cn3)CC2)c1`, the “Percent Effect” value is on record as -13.19%. Then `Cc1cnn(CC2CCCN2CC(=O)Nc2nc(C)cs2)c1` (stereo not drawn), with 100.4%. Regarding `CN(CCc1ccncc1)Cc1nccn1Cc1ccccc1`, the “Percent Effect” value is recorded as 9.887%. Next, `CCOC(=O)N1CC(=O)N(CCc2ccccc2)CC(O)C1` (stereo not drawn): 15.03%; `CC(C)COC(C)C(=O)NCCNC(=O)C(C)C` (stereo not drawn): -3.282%; `CCC(CN1CCCCC1)NC(=O)C1(c2ccc(F)cc2)CC1.O=C(O)CC(O)(CC(=O)O)C(=O)O` (stereo not drawn): -8.056%. `O=C(Nc1cccc(F)c1)NC1CCN(Cc2ccncc2)CC1`: the “Percent Effect” value worked out at -8.889%. Next, `Cl.Cn1nc(C2CCCN(Cc3ccc(F)c(F)c3)C2)c2nccnc21` (stereo not drawn): -15.39%; `O=C(O)C(F)(F)F.O=C(O)C(F)(F)F.c1cnc(N2CC3(CCN(Cc4cccnc4)C3)C2)nc1`: -26.88%. Turning to `Cc1cccc(C(=O)N2CCC[C@]3(C[C@@H](OCC4CC4)CO3)C2)n1.O=C(O)C(F)(F)F`, the “Percent Effect” value amounted to 5.615%. Next, `COc1ncc(-c2cc(NC3CCCC3)nc3[nH]ccc23)c(OC)n1`: 102%. For the compound `Cc1cc(CN2CCC(CNC(=O)c3cnc(C)nc3C)C2)[nH]n1` (stereo not drawn), the “Percent Effect” value is listed as -10.7%.

Take `O=C(CN1C(=O)CCNC1=O)N1CCC(c2ccc(F)cc2)C1` (stereo not drawn): the “Percent Effect” value is recorded as 18.83%.
